Consider five molecules from PubChem BioAssay.

Activity calls are given as the source filed them.

For experiment [1], the system named is PRMT1 (protein arginine N-methyltransferase 1). The experiment is described as follows: small molecules binding arginine methyltransferase PRMT1 – biochemical, small-molecule microarray, 635 nm fluorescence, primary screen (AID 1088).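 Also: binding of Prmt1 protein to compounds spotted on small-molecule microarray slides.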 The settings on record: higher = more signal.
Experiment [2] is described as follows: growth effects on S. cerevisiae YJM789 – YJM789 clinical isolate, OD600, 24 h, basal, primary screen (AID 1089).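 Also: growth of clinical yeast isolate S. cerevisiae YJM 789 seeded 1000 cells per well; test concentration not given here.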 The conditions noted are these: higher = more signal, called active from +8 up or from −8 down.
Experiment [3] can be described thus: S. pombe growth modifiers, basal conditions – strain 972, OD600, 24 h, no modulator, primary screen (AID 1090).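 Also: basal condition with compound alone and no growth modifier present; test concentration not given here.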 The settings on record: S. pombe 972 growth, higher = more signal, called active from +8 up or from −8 down.
The nature of experiment [4]: budding yeast growth modifiers under rapamycin – strain BY4716, OD600, 96 h, primary screen (AID 1091). Also: test concentration not given here. The settings on record: S. cerevisiae BY4716 + rapamycin, higher = more signal, called active from +8 up or from −8 down.
Experiment [5] deals with Torsin-1A-interacting protein 2 (Homo sapiens) (UniProt Q8NFQ8). As to the kind of experiment: small molecules binding lysate-expressed LULL1 – cell lysate, human LULL1 lysate, 635/667 nm fluorescence, primary screen (AID 1092).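 Also: probe is lysate of COS7 cells overexpressing human LULL1; score merges per-feature 667 nm fluorescence with signal-to-noise.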 The conditions noted are these: small-molecule microarray, hLULL1 lysate binding, 635 nm fluorescence; higher = more signal.
A short description of experiment [6]: optical density change of DRC41 E. coli – strain DRC41, OD650, 24 h, E. coli filamentation project, primary screen (AID 1093).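 Also: MC1000 strain lacking acrAB efflux and sulA so SOS filamentation is blocked; test concentration not given here.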 The settings on record: E. coli DRC41 growth, higher = more signal, called active from +8 up or from −8 down.
The nature of experiment [7]: probe aLefty2 binding to arrayed compounds – biochemical, biotinylated probe, 635/667 nm fluorescence, primary screen (AID 1094).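 Also: score merges spot fluorescence near 667 nm with spot signal-to-noise ratio.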 The settings on record: small-molecule microarray, higher = more signal.
Experiment [8] has as its system Noggin (protein binding on small-molecule microarray). As to the kind of experiment: small molecules binding Noggin protein – biochemical, 635/667 nm fluorescence, primary screen (AID 1095).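 Also: score merges 667 nm feature fluorescence with signal to noise over triplicate slides.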 The settings on record: 635 nm fluorescence, higher = more signal.
Experiment [9] deals with Neurogenic locus notch homolog protein 3 (Homo sapiens) (UniProt Q9UM47). As to the kind of experiment: small molecules binding NOTCH3 protein – biochemical, 635/667 nm fluorescence, primary screen (AID 1096). The settings on record: small-molecule microarray, 635 nm fluorescence, higher = more signal.
Experiment [10] is described as follows: probe aEGFR binding to arrayed compounds – biochemical, biotinylated probe, 635/667 nm fluorescence, primary screen (AID 1097).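 Also: probe is a biotinylated anti-EGFR antibody binding compounds printed on slides; score combines fluorescence near 667 nm and signal to noise of each spot.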 The settings on record: small-molecule microarray, higher = more signal.
Experiment [11] has as its system Plasmodium falciparum Sir2 (PF13_0152, Sir2A). As to the kind of experiment: Plasmodium falciparum Sir2A binding compounds – biochemical, small-molecule microarray, 635 nm fluorescence, primary screen (AID 1098).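 Also: score merges spot fluorescence intensity with its signal-to-noise ratio.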 The settings on record: fluorescence 635 nm, higher = more signal.
Experiment [12] can be described thus: probe aDKK1 binding to arrayed compounds – biochemical, biotinylated probe, 635/667 nm fluorescence, primary screen (AID 1099).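 Also: score merges 667nm spot fluorescence with signal to noise across triplicate slides; reference of the scale not given here.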 The settings on record: small-molecule microarray, higher = more signal.
Experiment [13] in a line: probe aCHRDL2 binding to arrayed compounds – biochemical, biotinylated probe, 635/667 nm fluorescence, primary screen (AID 1100). The settings on record: small-molecule microarray, higher = more signal.
Experiment [14] is described as follows: change in splice reporter luminescence, either direction, cell-based, HEK293, spliceosome inhibition project, primary screen (AID 1101).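 Also: HEK293 cells carrying a splicing-competent luciferase reporter gene; test concentration not given here.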 The conditions noted are these: HEK293 splicing luciferase reporter, 24 h, higher = more signal, called active from +8 up or from −8 down.
Experiment [15] has as its target Fibroblast growth factor 10 (Homo sapiens) (UniProt O15520). As to the kind of experiment: compounds binding fibroblast growth factor 10 – biochemical, small-molecule microarray, 635 nm fluorescence, primary screen (AID 1102). The settings on record: FGF10 binding, fluorescence 635 nm, higher = more signal.
Experiment [16] relates to glycogen synthase kinase-3 (GSK3A per assay name; protocol says GSK3B). The experiment is described as follows: compounds binding glycogen synthase kinase-3 – biochemical, small-molecule microarray, 635 nm fluorescence, GSK3A, primary screen (AID 1103). Also: the record names both GSK3A and GSK3B. The conditions noted are these: fluorescence 635 nm, higher = more signal.
The target of experiment [17] is Epidermal growth factor receptor (Homo sapiens) (UniProt P00533). The experiment is described as follows: compounds binding epidermal growth factor receptor – biochemical, small-molecule microarray, 635 nm fluorescence, primary screen (AID 1104).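 Also: score merges 667 nm emission intensity with spot signal to noise over triplicate slides.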 The conditions noted are these: EGFR binding, higher = more signal.
Experiment [18] deals with Follistatin-related protein 3 (Homo sapiens) (UniProt O95633). As to the kind of experiment: compounds binding follistatin-related protein 3 – biochemical, small-molecule microarray, 635 nm fluorescence, primary screen (AID 1105).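 Also: score merges emission near 667 nm and signal to noise per printed spot across three slides.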 The conditions noted are these: FSTL3 binding, higher = more signal.
The target of experiment [19] is Dickkopf-related protein 1 (Homo sapiens) (UniProt O94907). As to the kind of experiment: small molecules binding DKK1 protein – biochemical, small-molecule microarray, 635 nm fluorescence scan, primary screen (AID 1106).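 Also: score merges emission near 667 nm with signal to noise over three replicate slides.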 The settings on record: higher = more signal.
The subject of experiment [20] is Inhibin beta A chain (activin A). The experiment is described as follows: small molecules binding activin A – biochemical, small-molecule microarray, 635 nm fluorescence scan, primary screen (AID 1107).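 Also: mouse activin A protein probed at 4.33 µg/mL on printed slides; score merges bound-protein fluorescence near 667 nm with spot signal-to-noise.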 The settings on record: INHBA, higher = more signal.

Sequence of Epidermal growth factor receptor (Homo sapiens) (P00533 whole entry, looked up): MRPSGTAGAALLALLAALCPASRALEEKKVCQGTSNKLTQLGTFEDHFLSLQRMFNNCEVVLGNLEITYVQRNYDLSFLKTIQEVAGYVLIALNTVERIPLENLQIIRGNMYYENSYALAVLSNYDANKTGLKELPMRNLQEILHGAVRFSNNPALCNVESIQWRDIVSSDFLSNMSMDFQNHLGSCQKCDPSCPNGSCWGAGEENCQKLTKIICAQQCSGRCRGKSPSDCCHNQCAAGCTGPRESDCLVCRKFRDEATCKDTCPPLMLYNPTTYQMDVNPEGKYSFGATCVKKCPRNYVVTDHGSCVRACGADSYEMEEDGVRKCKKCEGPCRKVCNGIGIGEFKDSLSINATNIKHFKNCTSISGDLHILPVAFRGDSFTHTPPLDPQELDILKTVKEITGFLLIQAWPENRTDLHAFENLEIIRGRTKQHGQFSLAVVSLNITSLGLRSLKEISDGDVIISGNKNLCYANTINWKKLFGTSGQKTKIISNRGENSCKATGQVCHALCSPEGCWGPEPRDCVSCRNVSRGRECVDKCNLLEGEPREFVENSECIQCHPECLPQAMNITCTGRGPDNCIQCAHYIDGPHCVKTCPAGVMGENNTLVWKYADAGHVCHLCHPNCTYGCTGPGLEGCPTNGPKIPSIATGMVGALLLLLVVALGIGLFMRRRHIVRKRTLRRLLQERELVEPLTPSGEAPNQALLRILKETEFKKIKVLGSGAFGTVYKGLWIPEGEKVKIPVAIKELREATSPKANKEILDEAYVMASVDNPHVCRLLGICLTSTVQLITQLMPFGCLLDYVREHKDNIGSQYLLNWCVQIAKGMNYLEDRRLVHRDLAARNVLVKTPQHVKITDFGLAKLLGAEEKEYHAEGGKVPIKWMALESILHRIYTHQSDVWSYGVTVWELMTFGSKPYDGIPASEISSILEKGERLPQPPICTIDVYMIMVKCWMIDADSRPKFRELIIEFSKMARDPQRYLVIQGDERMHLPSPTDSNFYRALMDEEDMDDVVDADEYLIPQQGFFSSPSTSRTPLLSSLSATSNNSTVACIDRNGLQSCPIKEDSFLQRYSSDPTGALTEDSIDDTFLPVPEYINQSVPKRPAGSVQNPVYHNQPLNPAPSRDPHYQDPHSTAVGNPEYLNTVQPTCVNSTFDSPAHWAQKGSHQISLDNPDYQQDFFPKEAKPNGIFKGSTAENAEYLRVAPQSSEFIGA
Sequence of Fibroblast growth factor 10 (Homo sapiens) (O15520 whole entry, looked up): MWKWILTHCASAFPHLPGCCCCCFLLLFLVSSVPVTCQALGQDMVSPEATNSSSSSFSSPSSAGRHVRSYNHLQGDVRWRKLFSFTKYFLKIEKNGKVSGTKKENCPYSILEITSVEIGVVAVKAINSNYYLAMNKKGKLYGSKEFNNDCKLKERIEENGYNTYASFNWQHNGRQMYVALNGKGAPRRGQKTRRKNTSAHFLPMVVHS
Sequence of Follistatin-related protein 3 (Homo sapiens) (O95633 whole entry, looked up): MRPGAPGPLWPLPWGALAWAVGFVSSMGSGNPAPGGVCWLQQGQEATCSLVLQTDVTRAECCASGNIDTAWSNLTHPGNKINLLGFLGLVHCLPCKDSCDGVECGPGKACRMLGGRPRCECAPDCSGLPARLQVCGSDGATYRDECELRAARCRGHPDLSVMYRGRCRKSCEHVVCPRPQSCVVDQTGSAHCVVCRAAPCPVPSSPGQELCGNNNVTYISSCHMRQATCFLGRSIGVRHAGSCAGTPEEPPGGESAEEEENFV
Sequence of Dickkopf-related protein 1 (Homo sapiens) (O94907 whole entry, looked up): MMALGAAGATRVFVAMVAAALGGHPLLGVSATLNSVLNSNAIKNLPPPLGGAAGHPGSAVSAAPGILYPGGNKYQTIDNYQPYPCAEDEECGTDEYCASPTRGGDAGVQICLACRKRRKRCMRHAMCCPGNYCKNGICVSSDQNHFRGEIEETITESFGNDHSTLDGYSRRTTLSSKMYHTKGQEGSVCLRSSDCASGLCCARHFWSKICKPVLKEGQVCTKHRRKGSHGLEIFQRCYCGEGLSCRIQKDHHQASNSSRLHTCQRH
Sequence of Torsin-1A-interacting protein 2 (Homo sapiens) (Q8NFQ8 whole entry, looked up): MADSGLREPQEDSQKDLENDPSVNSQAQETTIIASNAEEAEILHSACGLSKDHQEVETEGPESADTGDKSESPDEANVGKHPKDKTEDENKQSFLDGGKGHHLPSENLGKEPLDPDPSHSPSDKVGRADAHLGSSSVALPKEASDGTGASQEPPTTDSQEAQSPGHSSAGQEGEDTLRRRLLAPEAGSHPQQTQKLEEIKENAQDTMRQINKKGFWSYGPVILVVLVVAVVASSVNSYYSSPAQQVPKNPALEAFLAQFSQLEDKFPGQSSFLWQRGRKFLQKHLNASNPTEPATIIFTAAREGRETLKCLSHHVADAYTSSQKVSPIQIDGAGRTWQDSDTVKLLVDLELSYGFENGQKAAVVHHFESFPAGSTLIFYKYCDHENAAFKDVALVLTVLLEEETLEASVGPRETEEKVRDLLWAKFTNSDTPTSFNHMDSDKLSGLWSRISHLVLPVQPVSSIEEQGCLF
Sequence of Neurogenic locus notch homolog protein 3 (Homo sapiens) (Q9UM47 whole entry, looked up): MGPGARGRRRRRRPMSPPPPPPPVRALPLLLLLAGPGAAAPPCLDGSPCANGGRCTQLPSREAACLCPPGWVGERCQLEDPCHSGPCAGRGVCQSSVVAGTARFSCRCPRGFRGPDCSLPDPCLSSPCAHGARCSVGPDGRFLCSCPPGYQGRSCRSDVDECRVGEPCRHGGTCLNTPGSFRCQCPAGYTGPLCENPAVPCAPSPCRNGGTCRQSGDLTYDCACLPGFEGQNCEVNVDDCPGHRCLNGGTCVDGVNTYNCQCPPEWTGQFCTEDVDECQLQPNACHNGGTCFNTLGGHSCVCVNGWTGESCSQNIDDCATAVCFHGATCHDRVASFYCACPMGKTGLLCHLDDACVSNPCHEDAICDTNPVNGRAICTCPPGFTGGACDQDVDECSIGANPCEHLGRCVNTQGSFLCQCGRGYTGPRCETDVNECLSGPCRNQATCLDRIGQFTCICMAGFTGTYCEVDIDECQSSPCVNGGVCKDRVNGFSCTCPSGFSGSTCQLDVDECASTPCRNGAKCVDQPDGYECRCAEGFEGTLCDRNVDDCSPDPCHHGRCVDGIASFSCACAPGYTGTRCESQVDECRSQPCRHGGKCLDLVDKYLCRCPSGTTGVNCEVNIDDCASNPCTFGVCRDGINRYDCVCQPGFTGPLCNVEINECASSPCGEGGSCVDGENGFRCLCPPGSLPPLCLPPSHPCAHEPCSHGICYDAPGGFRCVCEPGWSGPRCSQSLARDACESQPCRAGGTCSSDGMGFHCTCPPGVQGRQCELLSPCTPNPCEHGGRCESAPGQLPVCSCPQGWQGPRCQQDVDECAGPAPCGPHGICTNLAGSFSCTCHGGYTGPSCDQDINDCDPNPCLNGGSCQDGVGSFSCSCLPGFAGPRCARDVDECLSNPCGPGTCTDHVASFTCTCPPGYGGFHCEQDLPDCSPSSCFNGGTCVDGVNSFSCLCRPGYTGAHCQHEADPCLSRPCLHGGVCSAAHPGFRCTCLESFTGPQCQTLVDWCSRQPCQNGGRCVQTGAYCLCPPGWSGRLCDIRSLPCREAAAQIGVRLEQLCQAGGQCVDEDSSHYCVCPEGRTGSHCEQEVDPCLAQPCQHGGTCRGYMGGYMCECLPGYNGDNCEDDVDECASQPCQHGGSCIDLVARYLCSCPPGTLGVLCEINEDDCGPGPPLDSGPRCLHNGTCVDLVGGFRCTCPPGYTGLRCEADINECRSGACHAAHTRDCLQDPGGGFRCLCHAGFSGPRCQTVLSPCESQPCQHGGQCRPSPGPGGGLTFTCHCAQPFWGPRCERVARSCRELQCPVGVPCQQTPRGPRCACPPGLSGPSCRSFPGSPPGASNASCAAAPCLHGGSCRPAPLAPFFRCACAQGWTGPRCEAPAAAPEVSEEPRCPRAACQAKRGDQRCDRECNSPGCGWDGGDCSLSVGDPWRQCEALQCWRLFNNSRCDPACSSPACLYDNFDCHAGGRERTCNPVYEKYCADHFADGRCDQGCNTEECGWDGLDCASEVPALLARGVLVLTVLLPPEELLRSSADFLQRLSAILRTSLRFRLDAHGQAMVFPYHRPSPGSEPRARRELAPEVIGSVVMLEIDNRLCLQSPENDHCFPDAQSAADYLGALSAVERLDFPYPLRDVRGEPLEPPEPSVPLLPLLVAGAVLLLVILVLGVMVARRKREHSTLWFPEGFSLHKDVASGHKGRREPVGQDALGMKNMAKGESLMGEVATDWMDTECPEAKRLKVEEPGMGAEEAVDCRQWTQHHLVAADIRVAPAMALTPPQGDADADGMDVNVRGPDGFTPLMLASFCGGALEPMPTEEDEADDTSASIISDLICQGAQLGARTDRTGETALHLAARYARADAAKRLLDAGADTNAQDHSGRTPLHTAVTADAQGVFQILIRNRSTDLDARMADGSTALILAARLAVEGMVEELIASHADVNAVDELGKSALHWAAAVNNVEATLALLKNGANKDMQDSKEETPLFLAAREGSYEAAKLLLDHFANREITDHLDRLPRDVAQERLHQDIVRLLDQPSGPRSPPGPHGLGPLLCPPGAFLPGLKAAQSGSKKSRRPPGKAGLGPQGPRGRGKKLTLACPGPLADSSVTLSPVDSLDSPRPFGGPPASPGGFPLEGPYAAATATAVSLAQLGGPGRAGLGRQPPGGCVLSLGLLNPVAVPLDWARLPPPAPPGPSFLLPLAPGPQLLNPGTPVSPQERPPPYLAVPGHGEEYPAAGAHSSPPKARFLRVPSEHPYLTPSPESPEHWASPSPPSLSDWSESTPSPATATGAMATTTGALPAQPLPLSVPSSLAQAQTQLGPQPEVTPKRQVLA

In the case of `CO[C@@H]1COC(=O)CC=C[C@@H](C)[C@H](OC)COC(=O)[C@@H](C)COC(=O)CC=C[C@H]1C`, the composite z-score in experiment [1] was 0.263; in experiment [5] it was -0.915; in experiment [7] it was -0.317; in experiment [8] it was 0.496; in experiment [9], -0.81; in experiment [10], -0.616. For the same molecule, the composite z-score was 0.474 in [11]; -0.803 in experiment [12]; -1.29 in [13]; -0.55 in experiment [15]; 0.0478 in experiment [16]; 0.354 in experiment [17]. The figures for the composite z-score in experiment [18], in experiment [19] and in experiment [20] were 0.734, 1.37 and 1.85, respectively. The z-score in experiment [2] was 0.659 (inactive); in [3] it was -0.155 (inactive); in [4], 1.2 (inactive); in [6], 0.421 (inactive); in experiment [14] it was 0.166 (inactive).
As to `O=C1[C@H]2[C@H]3[C@H](O)[C@H](O)CC(=NOCc4ccccc4)[C@@H]3CC[C@H]2C(=O)N1C[C@@H]1CCCO1`, the composite z-score in experiment [1] is -0.423; in experiment [5], 0.292; in experiment [7], -0.114; in experiment [8] it was 0.228; in experiment [9], 0.237; in [10], -0.0151. Besides, the composite z-score in [11] was 0.0048; in [12] it was -0.168; in experiment [13] it was -0.21; in experiment [15] it was 0.179; in [16] it was -0.451; in [17], -0.0735. Moreover, the composite z-score in [18] is -0.304; in experiment [19], -0.028; in experiment [20], 0.164. In addition, the z-score is -0.857 (inactive) in experiment [2]; 0.767 (inactive) in [3]; -0.369 (inactive) in [4]; 1.27 (inactive) in [6]; 0.274 (inactive) in experiment [14].
`COC(=O)CC=C[C@@H](C)[C@@H](C=NO[C@@H]1O[C@H](COC(C)=O)[C@@H](OC(C)=O)[C@H](OC(C)=O)[C@H]1OC(C)=O)NS(=O)(=O)c1ccc(C)cc1`: the composite z-score in [1] is 1.41; in experiment [5], -0.147; in experiment [7] it was -0.134; in [8] it was 0.521; in [9], 0.545; in experiment [10] it was -0.152. The composite z-score is -0.119 in experiment [11]; -0.268 in [12]; -0.645 in experiment [13]; 0.626 in experiment [15]; -0.448 in [16]; 0.504 in [17]. The results for the composite z-score in experiment [18], in experiment [19] and in experiment [20] were -0.212, 0.833 and -1.58, respectively. Also, the z-score in experiment [2] was 0.0457 (inactive); in experiment [3], -0.23 (inactive); in experiment [4] it was -0.615 (inactive); in experiment [6], -1.32 (inactive); in [14], -0.15 (inactive).
With `CCC(=O)[C@@]1(O)C(=O)N2C(=C3C(=O)OCC[C@@H]31)N(Cc1ccccc1)C(C)=C(C(=O)OC)[C@H]2c1ccccc1`, the composite z-score is 0.374 in [1]; 0.399 in experiment [5]; -0.232 in [7]; 0.644 in [8]; 0.367 in [9]; -0.0059 in experiment [10]. Further, the composite z-score in experiment [11] was 0.413; in experiment [12], -0.302; in experiment [13] it was -0.624; in experiment [15], 0.241; in experiment [16] it was 0.554; in experiment [17], 0.43. Further, the composite z-score in experiment [18] was 0.429; in experiment [19] it was 0.873; in experiment [20], -0.0748. Moreover, the z-score in experiment [2] was 0.725 (inactive); in [3], -0.612 (inactive); in experiment [4], 0.0739 (inactive); in experiment [6] it was 0.568 (inactive); in experiment [14] it was 0.501 (inactive).
With `COC(=O)[C@@H]1CC[C@H](C)[C@@H](c2ccc(C)cc2)N1C(=O)c1ccc(C=NO[C@@H](C)c2cn([C@H](CO)Cc3ccccc3)nn2)cc1`, the composite z-score in [1] was 1.44; in experiment [5], 1.57; in experiment [7], -0.126; in [8], 1.19; in experiment [9] it was 1.1; in [10], 0.24. For the same molecule, the composite z-score was 1.03 in experiment [11]; -0.0212 in [12]; -0.925 in experiment [13]; 1.09 in experiment [15]; 1.16 in [16]; 0.797 in experiment [17]. The composite z-score is 1.17 in experiment [18], 1.22 in experiment [19] and -0.116 in experiment [20]. For the same molecule, the z-score in experiment [2] is 0.76 (inactive); in experiment [3], 0.249 (inactive); in [4], 1.25 (inactive); in experiment [6], 1.35 (inactive); in experiment [14] it was -0.746 (inactive).
